Experimental data reported in PubChem BioAssay.
For part of these data: Results with a measured potency or affinity are listed apart. Active and inactive are the calls of the source.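 The calls were made as follows, unless noted: active = primary screen inhibitor hit that blocks the TRPC4 channel at some tested dose, yielding a dose curve; inactive = the rest.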

Experiments:
[1] = system: TRPC4 beta (transient receptor potential cation channel C4), mouse; assay: activators of mouse TRPC4 channel, confirmation, cell-based, Fluo4 calcium, HEK293 TRPC4beta/mu-opioid, duplicates, 10 µM (AID 2426;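 active = fluorescence ratio normalized to control raised more than 50% in primary screen plus both repeat runs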); conditions: Fluo4 calcium fluorescence, at 10 µM; active compounds read high
[2] = system: transient receptor potential cation channel C4 beta (TRPC4), mouse; assay: activators of mouse TRPC4 channel, confirmation, cell-based, second round, Fluo4, HEK293 TRPC4beta/mu-opioid, 1 µM (AID 2461;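 active = primary screen active and over 50% activation in each of two duplicate runs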); conditions: Fluo4 calcium fluorescence, at 1 µM; active compounds read high
[3] = system: TRPC4 (transient receptor potential cation channel C4 beta), mouse; assay: positive allosteric modulators of mouse TRPC4, confirmation, cell-based, second round, Fluo-4, HEK293 TRPC4beta/mu-opioid, 1 µM (AID 2554;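 active = primary screen hit whose fluorescence ratio, in both repeats, exceeds the weak agonist control mean by 3 SD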); conditions: DAMGO EC20, Fluo-4 calcium flux, at 1 µM; active compounds read high
[4] = system: TRPC4 beta (transient receptor potential cation channel C4), mouse; assay: positive allosteric modulators of mouse TRPC4, confirmation, cell-based, Fluo-4, HEK293 TRPC4beta/mu-opioid (AID 2555;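 active = primary screen hit whose calcium fluorescence ratio, in both repeats, exceeds the weak agonist control mean by 3 SD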); conditions: DAMGO EC20, Fluo-4 calcium flux, at 10 µM; active compounds read high
[5] = target: Short transient receptor potential channel 4 (Mus musculus) (UniProt Q9QUQ5); assay: inhibitors of mouse TRPC4 channel, confirmation, cell-based, Fluo4, HEK293 TRPC4beta/mu-opioid (AID 2636;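 active = calcium signal cut by more than 3 SD below the full-agonist control yet still positive, in both repeats and the earlier primary screen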); conditions: DAMGO, Fluo4 calcium flux, at 10 µM; active compounds read high
Short transient receptor potential channel 4 (Mus musculus), sequence (Q9QUQ5 whole entry, looked up): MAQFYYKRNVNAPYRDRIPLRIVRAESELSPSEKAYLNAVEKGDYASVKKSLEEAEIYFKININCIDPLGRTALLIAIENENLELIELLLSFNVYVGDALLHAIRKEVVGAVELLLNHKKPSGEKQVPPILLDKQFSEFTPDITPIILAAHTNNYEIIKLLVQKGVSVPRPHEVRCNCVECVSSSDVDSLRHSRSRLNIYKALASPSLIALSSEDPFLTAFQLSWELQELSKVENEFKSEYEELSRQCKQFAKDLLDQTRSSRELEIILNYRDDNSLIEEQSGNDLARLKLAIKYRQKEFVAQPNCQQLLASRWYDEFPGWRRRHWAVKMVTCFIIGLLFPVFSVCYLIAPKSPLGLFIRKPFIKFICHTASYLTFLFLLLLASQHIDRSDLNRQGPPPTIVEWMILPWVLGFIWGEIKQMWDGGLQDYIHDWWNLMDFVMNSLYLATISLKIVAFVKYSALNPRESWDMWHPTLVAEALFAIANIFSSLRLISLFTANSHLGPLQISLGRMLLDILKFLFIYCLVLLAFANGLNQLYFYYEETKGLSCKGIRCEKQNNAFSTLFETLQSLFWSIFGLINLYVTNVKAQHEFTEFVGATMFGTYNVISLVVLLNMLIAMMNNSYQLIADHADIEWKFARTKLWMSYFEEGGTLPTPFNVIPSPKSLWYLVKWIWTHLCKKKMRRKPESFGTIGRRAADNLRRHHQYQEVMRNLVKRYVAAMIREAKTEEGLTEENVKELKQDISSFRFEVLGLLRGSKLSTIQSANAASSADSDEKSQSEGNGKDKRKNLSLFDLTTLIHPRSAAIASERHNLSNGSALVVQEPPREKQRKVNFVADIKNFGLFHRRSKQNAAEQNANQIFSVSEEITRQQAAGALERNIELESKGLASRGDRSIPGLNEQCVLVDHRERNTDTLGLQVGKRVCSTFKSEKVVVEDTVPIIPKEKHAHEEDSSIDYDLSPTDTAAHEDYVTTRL

[6] = target: Short transient receptor potential channel 4 (Mus musculus) (UniProt Q9QUQ5); assay: inhibitors of mouse TRPC4 channel, confirmation, cell-based, second round, Fluo4, HEK293 TRPC4beta/mu-opioid, 1 µM (AID 2637;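 active = calcium signal ratio cut to more than 3 SD under the fully stimulated control mean yet still positive, in both repeats and the primary screen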); conditions: Fluo4 calcium flux, DAMGO, at 1 µM; active compounds read high
[7] = target: Short transient receptor potential channel 4 (Mus musculus) (UniProt Q9QUQ5); assay: mouse TRPC4 channel activators, dose response, cell-based, HEK293 TRPC4/mu-opioid, Fluo-4 calcium (AID 434937;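 active = primary screen activator hit with a dose response curve and TRPC4 channel activation at any tested dose; inactive = no activation, no dose response, or not a primary hit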)
[8] = target: Short transient receptor potential channel 4 (Mus musculus) (UniProt Q9QUQ5); assay: TRPC4 positive allosteric modulators, dose response, cell-based, HEK293 TRPC4/mu-opioid, Fluo-4 calcium, EC20 DAMGO (AID 434941;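 active = earlier screen potentiator hit that boosts the TRPC4 ion channel at some dose, with a dose response; inactive = no potentiation, no dose response, or not a prior hit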;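 also: calcium entry triggered by an EC20 dose of DAMGO at the co-expressed mu-opioid receptor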)
[9] = target: Short transient receptor potential channel 4 (Mus musculus) (UniProt Q9QUQ5); assay: mouse TRPC4 channel inhibitors, dose response, cell-based, HEK293 TRPC4/mu-opioid, Fluo-4 calcium (AID 434942)
[10] = target: Short transient receptor potential channel 6 (Mus musculus) (UniProt Q61143); assay: inhibition of mouse TRPC6 channel, confirmation, selectivity assay for TRPC4 inhibitor project, cell-based, HEK293, membrane potential dye, duplicate (AID 434948;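 active = active in primary screen and both duplicates, each dropping signal beyond three positive-control SD with fluorescence still positive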); conditions: HEK293 TRPC6, membrane potential dye fluorescence, at 10 µM, stimulated with maximal-effect acetylcholine; active compounds read high
Short transient receptor potential channel 6 (Mus musculus), sequence (Q61143 whole entry, looked up): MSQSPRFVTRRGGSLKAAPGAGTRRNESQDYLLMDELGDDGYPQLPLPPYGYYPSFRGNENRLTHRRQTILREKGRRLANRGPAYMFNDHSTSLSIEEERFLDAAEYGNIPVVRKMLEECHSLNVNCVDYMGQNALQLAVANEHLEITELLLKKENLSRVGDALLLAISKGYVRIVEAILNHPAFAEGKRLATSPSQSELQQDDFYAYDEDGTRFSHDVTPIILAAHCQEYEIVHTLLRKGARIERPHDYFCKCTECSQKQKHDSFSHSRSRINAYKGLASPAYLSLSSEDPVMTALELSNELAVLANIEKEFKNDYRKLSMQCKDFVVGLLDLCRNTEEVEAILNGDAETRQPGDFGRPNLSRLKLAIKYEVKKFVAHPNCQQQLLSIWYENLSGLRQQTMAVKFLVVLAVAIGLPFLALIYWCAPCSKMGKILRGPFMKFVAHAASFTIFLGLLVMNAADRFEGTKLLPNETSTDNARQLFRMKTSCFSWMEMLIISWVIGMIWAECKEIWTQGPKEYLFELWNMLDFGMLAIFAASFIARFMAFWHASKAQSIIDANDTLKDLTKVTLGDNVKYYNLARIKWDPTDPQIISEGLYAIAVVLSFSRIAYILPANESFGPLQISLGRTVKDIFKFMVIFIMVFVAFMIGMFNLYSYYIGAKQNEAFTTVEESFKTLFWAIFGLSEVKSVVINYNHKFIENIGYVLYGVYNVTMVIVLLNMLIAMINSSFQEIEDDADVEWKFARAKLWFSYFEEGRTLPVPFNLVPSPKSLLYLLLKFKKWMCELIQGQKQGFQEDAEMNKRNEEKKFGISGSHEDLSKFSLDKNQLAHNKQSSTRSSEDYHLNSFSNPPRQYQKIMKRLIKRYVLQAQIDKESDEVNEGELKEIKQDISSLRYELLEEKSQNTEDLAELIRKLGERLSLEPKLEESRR

[11] = target: Short transient receptor potential channel 6 (Mus musculus) (UniProt Q61143); assay: activation of mouse TRPC6 channel, confirmation, selectivity assay for TRPC4 activator project, cell-based, HEK293, membrane potential dye, duplicate (AID 434950;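 active = membrane potential signal rise above negative control mean plus 3 SD in both duplicates, also active in the earlier TRPC4 screen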); conditions: HEK293 TRPC6, membrane potential fluorescence, at 10 µM; active compounds read high
[12] = target: Short transient receptor potential channel 6 (Mus musculus) (UniProt Q61143); assay: TRPC6 potentiation by TRPC4 potentiator hits, confirmation, selectivity assay for TRPC4 potentiator project, HEK293 cells, membrane potential dye, duplicate (AID 434952;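 active = compound raising the membrane signal above positive-control mean plus 3 SD in both repeats, and a primary screen hit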); conditions: HEK293 TRPC6, membrane potential dye fluorescence, at 10 µM, maximal acetylcholine added after compound; active compounds read high
[13] = target: Short transient receptor potential channel 4 (Mus musculus) (UniProt Q9QUQ5); assay: calcium flux activators in TRPC4/5HT1a cells, counter-screen for TRPC4 activator project, cell-based, second counter screen, HEK293 TRPC4/5HT1a, Fluo-4 (AID 434977;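 active = calcium signal rise above buffer-control mean plus 5 SD in both duplicates, and also a hit in the primary screen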); conditions: Fluo-4 calcium flux, at 10 µM; active compounds read high
[14] = calcium flux inhibitors in TRPC4/5HT1a cells, confirmation, counter-screen for TRPC4 inhibitor project, cell-based, second counter screen, HEK293 TRPC4/5HT1a, Fluo-4 (AID 434978;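 active = primary screen active whose calcium signal fell more than 3 SD beyond the full-serotonin control mean in both duplicate plates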;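 also: serotonin given first at submaximal then at maximal dose after compound preincubation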); conditions: Fluo-4 calcium flux, at 10 µM, serotonin added to trigger calcium flux; active compounds read high
[15] = system: TRPC4 (mouse), co-expressed with 5HT1a in HEK293; assay: calcium flux potentiators in TRPC4/5HT1a cells, confirmation, counter-screen for TRPC4 potentiator project, cell-based, second counter screen, HEK293 TRPC4/5HT1a, Fluo-4 (AID 434979;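 active = signal rise over 3 SD above mean of control wells given weak agonist, in both repeats and first screen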); conditions: Fluo-4 calcium flux, at 10 µM, serotonin added at its EC20 dose; active compounds read high
[16] = calcium flux activation in mu-opioid HEK293 cells, confirmation, counter-screen for TRPC4 activator project, cell-based, HEK293 mu-opioid receptor line (AID 449723;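 active = hit in primary screen, with calcium signal over 5 SD above buffer well mean in both duplicates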;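 also: counter screen cells carry the mu-opioid receptor alone and lack TRPC4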); conditions: Fluo-4 calcium fluorescence, at 10 µM; active compounds read high
[17] = calcium flux enhancement in mu-opioid HEK293 cells, confirmation, counter-screen for TRPC4 allosteric potentiator project, cell-based, HEK293 mu-opioid receptor line (AID 449724;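 active = calcium signal rise more than 3 SD above the low-dose agonist control mean, in both duplicate plates and the primary screen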); conditions: Fluo-4 calcium flux, at 10 µM, compound added before EC20 DAMGO stimulus; active compounds read high

Measured: potentiation

O=[N+]([O-])c1cccc(CSc2nnc(Cc3ccccc3)n2-c2ccc(F)cc2)c1
inactive: [1] | [2] | [3] | [4] | [5] | [6] | [7] | [8] | [9] | [10] | [11] | [12] | [13] | [14] | [15] | [16] | [17]

Cc1cccc(NC(=O)c2cc([N+](=O)[O-])ccc2N2CCN(C)CC2)c1
inactive: [1] | [2] | [3] | [4] | [5] | [6] | [7] | [8] | [9] | [10] | [11] | [12] | [13] | [14] | [16] | [17]
active: [15] 18.8%

CCCCN1CCc2c1nc1ccc(Br)cc1c2N
inactive: [1] | [2] | [3] | [4] | [5] | [6] | [7] | [8] | [9] | [10] | [11] | [12] | [13] | [14] | [15] | [16] | [17]

CCCc1ccc(OCc2ccc(C(=O)N3CCCC3)o2)cc1
active: [4] 23% | [15] 31.2%
inactive: [1] | [2] | [3] | [5] | [6] | [7] | [8] | [9] | [10] | [11] | [12] | [13] | [14] | [16] | [17]

COC(=O)CSc1nnc(CNS(=O)(=O)c2ccc(Br)cc2)n1C
inactive: [1] | [2] | [3] | [4] | [5] | [6] | [7] | [8] | [9] | [10] | [11] | [12] | [13] | [14] | [15] | [16] | [17]

CCOP(=O)(OCC)c1nc(-c2ccc(Cl)cc2Cl)oc1N1CCCCC1
inactive: [1] | [2] | [3] | [4] | [5] | [6] | [7] | [8] | [9] | [10] | [11] | [12] | [13] | [14] | [16] | [17]
active: [15] 54.2%

CCCCN(C)CCNC(=O)c1ccc(Cn2c(=S)[nH]c3ccc(Br)cc3c2=O)cc1
inactive: [1] | [2] | [3] | [5] | [6] | [7] | [8] | [9] | [10] | [11] | [12] | [13] | [14] | [16] | [17]
active: [4] 16% | [15] 33.5%

COc1ccc(CCNC(=O)C2CCN(C(=O)c3ccc(C(C)(C)C)cc3)CC2)cc1
inactive: [1] | [2] | [3] | [4] | [5] | [6] | [7] | [8] | [9] | [10] | [11] | [12] | [13] | [14] | [15] | [16] | [17]

c1ccc(-c2cnc(SCCN3CCOCC3)n2CC2CCCO2)cc1 (stereo not given)
inactive: [1] | [2] | [3] | [4] | [5] | [6] | [7] | [8] | [9] | [10] | [11] | [12] | [13] | [14] | [15] | [16] | [17]

CN(CC(=O)Nc1ccc(F)cc1)C(=O)COC(=O)c1ccccc1
inactive: [1] | [2] | [5] | [6] | [7] | [8] | [9] | [10] | [11] | [12] | [13] | [14] | [16] | [17]
active: [3] 27% | [4] 25% | [15] 23.8%

Cc1sc2ncnc(SCC(=O)N(C)C3CCS(=O)(=O)C3)c2c1C (stereo not given)
active: [4] 24% | [15] 13.2%
inactive: [1] | [2] | [3] | [5] | [6] | [7] | [8] | [9] | [10] | [11] | [12] | [13] | [14] | [16] | [17]

O=C(c1ccccc1)C1CCc2occc2C1=O (stereo not given)
inactive: [1] | [2] | [3] | [4] | [5] | [6] | [7] | [8] | [9] | [10] | [11] | [12] | [13] | [14] | [15] | [16] | [17]

O=C(Nc1nc2c(s1)CN(Cc1ccccc1)CC2)c1c(F)cccc1F
active: [4] 10% | [15] 14%
inactive: [1] | [2] | [3] | [5] | [6] | [7] | [8] | [9] | [10] | [11] | [12] | [13] | [14] | [16] | [17]

COc1cc2c(C(=O)N3CCN(C)CC3)c(CSc3ccccc3)n(C)c2cc1Br
inactive: [1] | [2] | [3] | [5] | [6] | [7] | [8] | [9] | [10] | [11] | [12] | [13] | [14] | [16] | [17]
active: [4] 25% | [15] 10.5%

COC(=O)[C@@]12CCCCN1[C@H](c1ccc(-c3ccccc3)cc1)[C@@H]1C(=O)N(C)C(=O)[C@@H]12
active: [15] 20.4%
inactive: [1] | [2] | [3] | [4] | [5] | [6] | [7] | [8] | [9] | [10] | [11] | [12] | [13] | [14] | [16] | [17]
